According to PubChem BioAssay (Tox21):
Values without a mark were called inactive. Results filed as inconclusive are left out. A call without a number means that no potency is given here. The source made the active and inactive calls. Unless noted, the call rests on the fitted dose curve; in most records, active means well fitted curve in the direction sought with a large enough effect in the repeat runs; inconclusive means weak or mixed curves; inactive means no such curve, though single readings can be large; an effect the other way counts as inactive or inconclusive.

Assays:
[1] = qHTS assay to identify small molecule agonists of the estrogen receptor alpha (ER-alpha) signaling pathway in the presence of an antagonist - cell viability counter screen (AID 1259386);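 further: cells exposed to compounds for 22 h at 37 °C before the viability read; nearly all actives have a fitted effect of over 30% in size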; further: potency means the concentration at half of the fitted maximal effect
Method in brief: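 ICI-182,780 at 10.0nM final accompanies the compound titration (15 concentrations, 22hr, 37C) on VM7Luc4E2 cells. The CellTiter-Fluor fluorescence readout runs in the same wells as the luciferase assay.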

[2] = qHTS assay to identify small molecule antagonists of the progesterone receptor (PR) signaling pathway - cell viability counter screen (AID 1346798); further: series mostly up to about 92 µM; nearly all actives have a fitted effect of over 50% in size
Method in brief: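 Measures cytotoxicity in parallel with the PR antagonist reporter read: HEK293T PR-UAS-bla cells get compound and R5020 for 16 hr, and remaining viable cells are quantified by CellTiter-Glo luminescence.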

[3] = qHTS assay to identify small molecule agonists of the progesterone receptor (PR) signaling pathway - cell viability counter screen (AID 1346799; calls by dose curve; further: nearly all actives have a fitted effect of over 45% in size)
Method in brief: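 Using the same plates as the PR reporter screen, HEK293T PR-UAS-bla cells received compounds for 16 hr at 37C and were then lysed with CellTiter-Glo; luminescence was read 30 min later at room temperature.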

[4] = qHTS assay to identify small molecule antagonists of the TGF-beta/Smad signaling pathway - cell viability counter screen (AID 1346824); further: nearly all actives have a fitted effect of over 50% in size
Method in brief: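 SBE-bla HEK 293T cells, incubated overnight, then compound plus 0.25 ng/mL TGF-beta1 (stock added) for 5 hr at 37 C. Viability was read in the same wells by CellTiter-Glo luminescence after 30 min at room temperature.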

[5] = qHTS assay to identify small molecule agonists of the TGF-beta/Smad signaling pathway - cell viability counter screen (AID 1346829); further: top concentration of the series differs between compounds; nearly all actives have a fitted effect of over 45% in size
Method in brief: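 SBE-bla HEK 293T cells plated overnight, compound exposure 5 hr at 37 C. Viability read in the same wells by CellTiter-Glo luminescence after 30 min at room temperature, following the beta-lactamase read.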

[6] = qHTS assay to identify small molecule agonists of the TGF-beta/Smad signaling pathway (AID 1346859; active means well fitted activation curve with a large enough effect in the signal ratio in the repeat runs, not every such curve was filed as active; the % refers to the signal ratio; further: series mostly up to about 77 µM)
Method in brief: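 Beta-lactamase reporter activity downstream of Smad binding elements was measured in stably transfected HEK 293T cells; compounds were incubated for 5 hr, substrate for 2 hr at room temperature.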

[7] = target: Thyrotropin-releasing hormone receptor (Homo sapiens) (UniProt P34981); assay: qHTS assay to identify small molecule antagonists of the thyrotropin-releasing hormone receptor (TRHR) signaling pathway (AID 1346877; active means well fitted inhibition curve with a large enough effect in the repeat runs, not every such curve was filed as active; further: series mostly up to about 51 µM)
Method in brief: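 Screening used HEK293 cells engineered with TRHR, with a brief 5 min room-temperature compound exposure preceding addition of TRH to 1 nM. The read-out was kinetic calcium-dye fluorescence, concentration-response from 15 doses in triplicate.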

[8] = target: Thyrotropin-releasing hormone receptor (Homo sapiens) (UniProt P34981); assay: qHTS assay to identify small molecule agonists of the thyrotropin-releasing hormone receptor (TRHR) signaling pathway (AID 1346891; calls by dose curve; further: potency means the concentration at half of the fitted maximal effect;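 on activation: HEK293 cells expressing TRHR with calcium dye readout; series mostly up to about 58 µM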)
Method in brief: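 Overnight-plated (18 h, 37 °C, 5% CO2) TRHR-Hek293 cells; 2 h calcium dye at 37 °C; compound in DMSO; 3-min kinetic fluorescence read.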

[9] = Caspase-3/7 induction in HepG2 cells by small molecules, qHTS assay (AID 1346978); further: nearly all actives have a fitted effect of over 15% in size
Method in brief: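 Wild-type HepG2 cells, 2,000/well, settled 5 hr at 37 C and 5% CO2, then compound-treated for 17 hr; caspase-3/7 activity read by luminescent Caspase-Glo 3/7 after 30 min at room temperature.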

[10] = Caspase-3/7 induction in CHO-K1 cells by small molecules, qHTS assay (AID 1346980); further: nearly all actives have a fitted effect of over 15% in size
Method in brief: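 Wild-type CHO-K1 cells exposed to compounds for 17hr at 37 C, 5% CO2. Caspase-3/7 activity then measured by Caspase-Glo 3/7 luminescence after 30min at room temperature.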

[11] = Caspase-3/7 induction in HepG2 cells by small molecules, qHTS cell viability counter screen (AID 1346981); further: nearly all actives have a fitted effect of over 30% in size; further: potency means the concentration at half of the fitted maximal effect
Method in brief: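 Multiplexed with the caspase-3/7 assay: HepG2 cells, 16 hr compound treatment, CellTiter-Fluor viability detection by fluorescence.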

[12] = target: Nuclear receptor subfamily 1 group I member 2 (Homo sapiens) (UniProt O75469); assay: Human pregnane X receptor (PXR) small molecule agonists, qHTS assay (AID 1346982); further: nearly all actives have a fitted effect of over 35% in size; further: potency means the concentration at half of the fitted maximal effect
Method in brief: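 We seeded PXR-Luc HepG2 cells in assay medium containing 5% charcoal-stripped FBS, added compounds 5 hr later, incubated 24 hr, and read luminescence with ONE-Glo reagent.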

[13] = target: Nuclear receptor subfamily 1 group I member 2 (Homo sapiens) (UniProt O75469); assay: Human pregnane X receptor (PXR) activation by small molecules, qHTS assay (AID 1346985); further: nearly all actives have a fitted effect of over 40% in size; further: potency means the concentration at half of the fitted maximal effect
Method in brief: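 DPX-2 cells (HepG2 co-transfected with a PXR response element and a CYP3A4-promoter luciferase construct) were seeded at 2,000 per well, rested 5 hr at 37C, then exposed to DMSO-dissolved compounds for 24 hr. Activation was read as luciferase luminescence.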

[14] = target: Progesterone receptor (Homo sapiens) (UniProt P06401); assay: qHTS assay to identify small molecule antagonists of the progesterone receptor (PR) signaling pathway (AID 1346795; active means well fitted inhibition curve with a large enough effect in the signal ratio in the repeat runs, not every such curve was filed as active; the % refers to the signal ratio; further: potency means the concentration at half of the fitted maximal effect)
Method in brief: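 Screening used a GripTite HEK293T line with PR-responsive UAS-beta-lactamase. Cells were challenged with compound in the presence of 1 nM R5020 final for 16 hr at 37C; B/G FRET substrate, 2 hr room temperature, fluorescence.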

[15] = Human pregnane X receptor (PXR) small molecule agonists, qHTS cell viability counter screen (AID 1346977); further: nearly all actives have a fitted effect of over 50% in size; further: potency means the concentration at half of the fitted maximal effect
Method in brief: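 After a 5hr pre-incubation, PXR-Luc HepG2 cells received compounds plus positive control in DMSO and were kept 24hr at 37C. Cell viability was quantified by fluorescence from CellTiter-Fluor added for the final hour.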

[16] = Caspase-3/7 induction in CHO-K1 cells by small molecules, qHTS cell viability counter screen (AID 1346979); further: nearly all actives have a fitted effect of over 35% in size; further: potency means the concentration at half of the fitted maximal effect
Method in brief: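 Multiplexed with Caspase-Glo 3/7 in CHO-K1 cells, this counter screen added CellTiter-Fluor after 16hr of compound exposure and recorded fluorescence 1hr later.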

[17] = target: Nuclear receptor subfamily 1 group I member 2 (Rattus norvegicus) (UniProt Q9R1A7); assay: Rat pregnane X receptor (rPXR) activation by small molecules, qHTS assay (AID 1346983); details: rPXR luciferase reporter cells, One-Glo luminescence, 24 h; max activation: stronger effect = higher value; further: nearly all actives have a fitted effect of over 20% in size
Method in brief: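 Cell-based rPXR activation assay: rPXR cells, 2,000 per well, rested 5hr at 37 C, then exposed to compounds in DMSO for 24 hr at 37 C. Luciferase activity read by One-Glo luminescence after 30 min at room temperature.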

[18] = target: Nuclear receptor subfamily 1 group I member 2 (Homo sapiens) (UniProt O75469); assay: CYP3A4 induction through human pregnane X receptor (PXR) by small molecules, qHTS assay (AID 1346984); further: nearly all actives have a fitted effect of over 40% in size; further: potency means the concentration at half of the fitted maximal effect
Method in brief: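 qHTS, concentration-response format: HepG2 DPX-2 line, PXR/CYP3A4-luc. Exposure 24 h, 37C. Substrate Luciferin-IPA 3uM final, 3 h. Detection One-Glo, 30 min RT.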

[19] = target: Cytochrome P450 2D6 (Homo sapiens) (UniProt P10635); assay: Cytochrome P450 Family 2 Subfamily D Member 6 (CYP2D6) small molecule antagonists: luciferase reporter qHTS assay (AID 1671196); further: nearly all actives have a fitted effect of over 50% in size; further: potency means the concentration at half of the fitted maximal effect
Method in brief: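 Luminescence (RLU), read 20 min after detection reagent, indicated CYP2D6 conversion of proluciferin to luciferin during a 1 h NADPH-dependent reaction at room temperature.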

Cytochrome P450 2D6 (Homo sapiens), sequence (P10635 whole entry, looked up): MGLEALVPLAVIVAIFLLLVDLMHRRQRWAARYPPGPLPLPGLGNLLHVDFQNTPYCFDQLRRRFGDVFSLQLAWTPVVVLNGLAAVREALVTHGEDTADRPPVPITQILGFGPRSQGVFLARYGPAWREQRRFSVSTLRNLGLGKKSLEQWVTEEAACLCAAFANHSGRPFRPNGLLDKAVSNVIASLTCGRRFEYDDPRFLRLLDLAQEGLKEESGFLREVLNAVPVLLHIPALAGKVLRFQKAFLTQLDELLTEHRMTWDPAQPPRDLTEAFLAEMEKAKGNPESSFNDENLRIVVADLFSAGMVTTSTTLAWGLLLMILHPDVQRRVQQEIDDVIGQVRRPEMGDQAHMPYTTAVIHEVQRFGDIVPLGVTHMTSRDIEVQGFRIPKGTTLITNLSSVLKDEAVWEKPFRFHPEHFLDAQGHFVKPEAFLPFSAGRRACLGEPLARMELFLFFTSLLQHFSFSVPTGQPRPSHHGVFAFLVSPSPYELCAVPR
Progesterone receptor (Homo sapiens), sequence (P06401 whole entry, looked up): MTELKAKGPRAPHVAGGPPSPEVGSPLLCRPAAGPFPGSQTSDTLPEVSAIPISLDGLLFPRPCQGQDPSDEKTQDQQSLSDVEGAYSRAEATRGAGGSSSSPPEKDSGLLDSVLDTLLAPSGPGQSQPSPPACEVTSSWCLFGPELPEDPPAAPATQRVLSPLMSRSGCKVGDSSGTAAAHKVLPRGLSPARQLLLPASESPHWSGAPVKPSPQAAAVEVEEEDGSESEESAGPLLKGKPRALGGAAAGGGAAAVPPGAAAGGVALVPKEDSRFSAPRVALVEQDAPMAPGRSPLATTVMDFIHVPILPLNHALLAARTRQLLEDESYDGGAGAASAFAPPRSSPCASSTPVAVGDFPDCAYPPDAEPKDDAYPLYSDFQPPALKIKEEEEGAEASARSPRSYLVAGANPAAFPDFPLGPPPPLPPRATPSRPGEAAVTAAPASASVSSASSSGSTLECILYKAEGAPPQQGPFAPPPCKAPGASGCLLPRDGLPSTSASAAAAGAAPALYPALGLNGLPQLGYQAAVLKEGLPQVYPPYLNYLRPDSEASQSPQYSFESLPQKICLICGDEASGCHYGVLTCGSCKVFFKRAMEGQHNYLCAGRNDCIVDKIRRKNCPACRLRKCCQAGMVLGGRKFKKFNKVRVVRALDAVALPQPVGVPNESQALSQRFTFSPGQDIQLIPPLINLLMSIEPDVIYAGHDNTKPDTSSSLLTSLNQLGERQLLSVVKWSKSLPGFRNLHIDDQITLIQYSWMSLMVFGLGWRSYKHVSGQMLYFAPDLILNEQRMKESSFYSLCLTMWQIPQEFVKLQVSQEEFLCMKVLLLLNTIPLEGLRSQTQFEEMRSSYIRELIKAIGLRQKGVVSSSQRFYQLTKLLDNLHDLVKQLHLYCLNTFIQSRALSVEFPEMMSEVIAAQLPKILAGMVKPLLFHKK
Nuclear receptor subfamily 1 group I member 2 (Homo sapiens), sequence (O75469 whole entry, looked up): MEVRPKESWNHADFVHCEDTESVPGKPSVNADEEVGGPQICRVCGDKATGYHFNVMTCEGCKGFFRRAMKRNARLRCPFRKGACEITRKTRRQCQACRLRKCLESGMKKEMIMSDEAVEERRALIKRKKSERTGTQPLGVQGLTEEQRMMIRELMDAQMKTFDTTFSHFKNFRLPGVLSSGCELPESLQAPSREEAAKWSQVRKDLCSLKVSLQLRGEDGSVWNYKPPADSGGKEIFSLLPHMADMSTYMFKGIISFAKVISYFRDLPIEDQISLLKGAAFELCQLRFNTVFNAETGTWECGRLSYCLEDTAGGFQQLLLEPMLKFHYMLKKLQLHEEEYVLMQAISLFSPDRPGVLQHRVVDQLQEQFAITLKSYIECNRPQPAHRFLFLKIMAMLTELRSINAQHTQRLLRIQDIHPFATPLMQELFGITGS
Thyrotropin-releasing hormone receptor (Homo sapiens), sequence (P34981 whole entry, looked up): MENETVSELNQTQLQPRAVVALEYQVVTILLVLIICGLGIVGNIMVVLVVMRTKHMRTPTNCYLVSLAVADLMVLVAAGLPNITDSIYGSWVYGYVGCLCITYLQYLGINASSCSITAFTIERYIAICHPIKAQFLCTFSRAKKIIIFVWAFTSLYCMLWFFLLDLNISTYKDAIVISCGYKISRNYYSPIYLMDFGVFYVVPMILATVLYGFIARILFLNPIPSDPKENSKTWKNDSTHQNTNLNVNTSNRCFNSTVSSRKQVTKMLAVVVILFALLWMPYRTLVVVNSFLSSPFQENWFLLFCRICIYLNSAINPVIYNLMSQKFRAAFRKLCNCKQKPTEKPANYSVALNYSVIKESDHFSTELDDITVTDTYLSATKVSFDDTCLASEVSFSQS
Nuclear receptor subfamily 1 group I member 2 (Rattus norvegicus), sequence (Q9R1A7 whole entry, looked up): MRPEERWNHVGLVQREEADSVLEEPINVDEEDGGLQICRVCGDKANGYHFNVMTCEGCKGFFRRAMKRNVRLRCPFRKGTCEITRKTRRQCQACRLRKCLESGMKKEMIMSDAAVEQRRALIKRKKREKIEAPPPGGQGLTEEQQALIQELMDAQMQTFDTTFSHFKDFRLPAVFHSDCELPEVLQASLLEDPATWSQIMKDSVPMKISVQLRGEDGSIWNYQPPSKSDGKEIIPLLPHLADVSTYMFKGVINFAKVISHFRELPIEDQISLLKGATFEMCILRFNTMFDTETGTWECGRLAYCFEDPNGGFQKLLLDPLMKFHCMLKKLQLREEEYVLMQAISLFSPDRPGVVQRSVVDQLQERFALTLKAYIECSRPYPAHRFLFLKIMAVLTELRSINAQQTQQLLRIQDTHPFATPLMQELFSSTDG

| SMILES | Potency [1] | Potency [2] | Potency [3] | outcome [4] | outcome [5] | outcome [6] | outcome [7] | Potency [8] | Potency [9] | outcome [10] | Potency [11] | Potency [12] | Potency [13] | Potency [14] | Potency [15] | Potency [16] | max activation [17] [%] | Potency [18] | Potency [19] |
| --- | --- | --- | --- | --- | --- | --- | --- | --- | --- | --- | --- | --- | --- | --- | --- | --- | --- | --- | --- |
| O=C1OCCN1/N=C/c1ccc([N+](=O)[O-])o1 | inactive | inactive | inactive | inactive | inactive | inactive | inactive | inactive | inactive | inactive | inactive | inactive | inactive |  |  |  |  |  |  |
| CO[C@H]1C=CO[C@@]2(C)Oc3c(C)c(O)c4c(O)c(c5c(c4c3C2=O)=NC2(CCN(CC(C)C)CC2)N=5)NC(=O)/C(C)=C\C=C/[C@H](C)[C@H](O)[C@@H](C)[C@@H](O)[C@@H](C)[C@H](OC(C)=O)[C@@H]1C | 26.7 µM (active) |  |  | inactive | inactive |  | inactive | inactive |  | inactive | 30 µM (active) | 5.98 µM (active) | 0.158 µM (active) | inactive | 30 µM (active) | 53.3 µM (active) | -0.473 | 0.501 µM (active) | 39.1 µM (active) |
| CCCCCCCCSCCO | inactive | inactive | inactive | inactive | inactive |  | inactive | inactive | inactive | inactive | inactive |  |  |  | inactive | inactive |  |  | inactive |
| C[N+](C)(C)CCOC(N)=O | inactive | inactive | inactive | inactive | inactive |  |  | 3.38 µM (active) | inactive | inactive | inactive | inactive | inactive | inactive | inactive | inactive |  | inactive | inactive |
| CCCOC(=O)c1ccc(N)cc1 | inactive | inactive | inactive | inactive | inactive | inactive |  |  | inactive | inactive | inactive | inactive | inactive | inactive | inactive | inactive |  | inactive |  |
| CC(CCc1ccc2c(c1)OCO2)NN (stereo not given) | inactive | inactive | inactive | inactive |  | inactive | inactive | inactive | inactive | inactive | inactive | inactive |  |  | inactive | inactive |  |  | 30.9 µM (active) |
| CCNC(=O)N1CCN(CCCC(c2ccc(F)cc2)c2ccc(F)cc2)CC1 | 23.7 µM (active) | inactive |  | inactive | inactive | inactive | inactive | inactive | inactive | inactive | 29.8 µM (active) |  | inactive |  | 13.3 µM (active) | 26.6 µM (active) | -17 | inactive |  |
| C[C@@H]1C[C@H]2[C@@H]3CCC4=CC(=O)C=C[C@]4(C)[C@@]3(F)[C@@H](O)C[C@]2(C)[C@H]1C(=O)CO | inactive | inactive |  | inactive | inactive | inactive | inactive | inactive | inactive | inactive | inactive | 18.8 µM (active) | inactive | inactive | inactive | inactive |  | inactive | inactive |
| CCC(C(=O)OCCOCCN(CC)CC)c1ccccc1 (stereo not given) | inactive | inactive | inactive | inactive |  | inactive | inactive | inactive | inactive | inactive | inactive | inactive | inactive |  | inactive | inactive |  | inactive | 13.8 µM (active) |
| Nc1nccs1 | inactive | inactive | inactive | inactive | inactive | inactive | inactive | inactive | inactive | inactive | inactive | inactive | inactive | inactive | inactive | inactive |  | inactive | 31.7 µM (active) |
| CC1(C)C2=CCCC(C)(C)[C@]23CC[C@H]1C3 | inactive |  |  | inactive | inactive | inactive | inactive | inactive | inactive | inactive | inactive | 54.5 µM (active) |  | inactive | inactive | inactive |  |  | inactive |
| CCCCCCCCCOC(C)=O | inactive | inactive | inactive | inactive | inactive | inactive |  |  | inactive | inactive | inactive |  |  | inactive | inactive | inactive |  |  | inactive |
| CCOCCn1c(C2CCN(CCc3ccc(C(C)(C)C(=O)O)cc3)CC2)nc2ccccc21 | inactive | inactive | inactive | inactive | inactive | inactive | inactive | inactive | inactive | inactive | inactive | inactive |  | inactive | inactive | inactive |  |  | inactive |
| COc1cc2ncnc(Nc3ccc(F)c(Cl)c3)c2cc1OCCCN1CCOCC1 | inactive |  |  | inactive | inactive |  | inactive | inactive |  |  |  | inactive |  | 21.1 µM (active) | 23.7 µM (active) | 29.8 µM (active) |  |  | 13.8 µM (active) |
| Fc1c(F)c(F)c(Br)c(F)c1F | inactive |  | inactive | inactive | inactive | inactive | inactive | inactive |  | inactive | inactive | inactive |  | inactive |  | inactive |  |  | inactive |
| Nc1ccc(S(=O)(=O)O)c(N)c1 | inactive | inactive | inactive | inactive | inactive | inactive |  |  | inactive | inactive | inactive | inactive |  |  | inactive | inactive |  |  |  |
